In article PMC4552634, “A New Set of Chemical Starting Points with Plasmodium falciparum Transmission-Blocking Potential for Antimalarial Drug Discovery” (PLoS ONE, 2015):
The whole screen tested about 13,000 compounds, of which about 3,200 (25%) showed an effect of 50% or more. Some of the results follow.

test system: P. falciparum stage V gametocytes; parameters: BacTiter-Glo ATP luminescence viability of purified stage V gametocytes in 384-well plates, per cent inhibition versus DMSO; conditions: 48 h, 5 µM; inhibitor

| Structure (SMILES) | % Inhibition [%] |
| --- | --- |
| O=C(NCCN1CCCC1)c1cc(-c2ccc(Cl)c(O)c2)c(-c2ccncc2)o1 [TCMDC-135295] | 13.58 |
| CC(=O)OCCN1C(=O)c2ccc3c4c(ccc(c24)C1=O)C(=O)N(CCOC(C)=O)C3=O [TCMDC-123488] | 10.44 |
| COc1cc(-c2ccccc2)ccc1C(=O)Nc1ccc2c(c1)N(C)CCC2 [TCMDC-141219] | -85.17 |
| COc1ccc2nccc([C@@H](O)CN3CCC(NCc4cc5sccc5nc4C(F)(F)F)CC3)c2c1 [TCMDC-141152] | 4.239 |
| Cc1[nH]c2ccc(-c3ccc(OC(F)(F)F)cc3)cc2c(=O)c1C#N [TCMDC-136129] | 23.98 |
| COc1cccc(C(=O)C2CC2CN(C)CC(O)c2cc(C)c(OC)cc2C)c1 (stereo not drawn) [TCMDC-136802] | 18.93 |
| Cc1cc(-c2ccc(CNCc3ccsc3)cc2)ccc1S(=O)(=O)NCCN1CCCC1 [TCMDC-132292] | 94.64 |
| COc1ccc(CCn2c(=N)c(C(=O)NCc3ccccc3)cc3c(=O)n4ccccc4nc32)cc1 [TCMDC-124472] | 34.54 |
| CCCCC1(NC(=O)[C@@H](Nc2ccc(C#N)c3ccccc23)C2CCCCC2)CCCCC1 [TCMDC-136636] | -65.73 |
| CC(=O)Nc1nc(C)c(-c2csc(Nc3ccc(Cl)cc3)n2)s1 [TCMDC-123995] | -35.56 |
| COc1ccc(Cl)cc1C(=O)Nc1ccc(-c2nc3ccccc3[nH]2)cc1 [TCMDC-125808] | 9.6 |
| CC(=O)N1c2ccccc2C(C)=CC1(C)C [TCMDC-123928] | -1.243 |
| CCCC(CNC(=O)c1cc2c(Cl)cc(Cl)cc2[nH]1)CNc1cc(=O)c2ccccc2[nH]1 (stereo not shown) [TCMDC-140519] | -10.38 |
| O=S(=O)(c1ccccc1)C1CC1 [TCMDC-132010] | 2.082 |
| CCOC(=O)c1c(NC(=O)c2ccccc2)sc2c(O)c(CNC3CCCCC3)ccc12 [TCMDC-124070] | 25.8 |
| CC(=NN=C(N)N)c1ccc2c(ccc3ccccc32)c1 [TCMDC-137669] | 96.96 |
| NC(N)=NN=Cc1c2ccccc2c(Cl)c2c(Cl)cccc12 [TCMDC-137898] | 83.04 |
| O=C(Nc1cccc(-c2cccc(-c3nc4ccc(F)cc4[nH]3)c2)c1)Nc1ccc(F)c(F)c1F [TCMDC-133233] | -45 |
| CC(C)c1ccc(C(NC(=O)C2CCCCC2)c2ccc3cccnc3c2O)cc1 (stereo not shown) [TCMDC-125560] | 15.44 |
| Cc1cc(Cl)ccc1NC(=O)Nc1ccc2nccc(N3CCN(C)CC3)c2c1 [TCMDC-139357] | 8.372 |
| N#Cc1cccc(NC(=O)Nc2ccc(-c3csc(-c4nc5ccccc5[nH]4)c3)cc2)c1 [TCMDC-133188] | 30.15 |
| COCCN1CCC(N(CC2(O)CCN(c3ccc(C(F)(F)F)cc3)CC2)C(=O)Cn2c(SCc3cccc(F)c3F)cc(=O)c3ccccc32)CC1 [TCMDC-141629] | 101.7 |
| COc1ccc(Cn2ncc3c4c(N)nc(N)nc4ccc32)cc1OC [TCMDC-131934] | 49.54 |
| O=C(c1ccc(-c2ccc(-c3nc4cc(C(F)(F)F)ccc4[nH]3)s2)cc1)N1CCN(CCc2ccccc2)CC1 [TCMDC-132482] | 3.451 |

| Structure (SMILES) | % Inhibition [%] |
| --- | --- |
| CCN(CCCN1CCCCC1)c1cc(C)nc(Nc2ccc(C(C)C)cc2)n1 [TCMDC-132454] | -8.614 |
| O=C(/C=C/c1ccc(Cl)c(Cl)c1)N1CCC(CN2C3CCC2CC(c2c[nH]c4ccccc24)C3)CC1 (stereo not drawn) [TCMDC-139814] | 116.4 |
| O=C(NC1CCCCC1)C1CCCN(C(=O)c2ccc(O)c(-c3ccc(Cl)c(Cl)c3)c2)C1 (stereo not drawn) [TCMDC-140884] | 5.577 |
| CCNc1cc(C(=O)N[C@@H](Cc2ccccc2)[C@H](O)CN[C@H]2CCc3ccccc32)cc(N2CCCC2=O)c1 [TCMDC-138917] | 52.85 |
| CCOC(=O)c1c[nH]c2c(ccc3ccccc32)c1=O [TCMDC-123857] | 33.13 |
| O=C(Nc1ccc(CN2CCOCC2)cc1)c1ccc(-c2ccc(Br)cc2)o1 [TCMDC-123781] | -11.97 |
| c1ccc(CN2CCC(NCc3ccc(-c4ccc(CNC5CCCC5)cc4)cc3)CC2)cc1 [TCMDC-140492] | 108.5 |
| O=C(NCCCN1CCCC1=O)c1cnc(N2CCC(Oc3ccccc3)CC2)c(Cl)c1 [TCMDC-134054] | 50.82 |
| Cc1csc(-c2nc(NCCc3c(C)noc3C)ncc2-c2ccsc2)n1 [TCMDC-125354] | 34.89 |
| O=C(N[C@H]1CCN(Cc2ccc(OCCCN3CCCCC3)cc2)C1)c1ccc(Cl)c(Cl)c1 [TCMDC-141772] | 60 |
| CCc1cn2c3c(cc(C(=O)N[C@@H](Cc4ccccc4)[C@H](O)CNCC(C)C)cc13)N(C)S(=O)(=O)CC2 [TCMDC-135804] | 36.82 |
| O=[N+]([O-])c1cccc(NC(=S)N2CCCN(Cc3ccc(F)cc3F)CC2)c1 [TCMDC-141015] | 78.9 |
| COC(=O)c1cccc(CNCc2cccc(-c3ccc(-c4nc5cccc(C)c5[nH]4)s3)c2)c1.O=C(O)C(F)(F)F [TCMDC-132956] | -38.48 |
| CCOc1ncccc1CN1CCC(N2CCc3cc(NC(=O)c4ccco4)ccc32)C1 (stereo not shown) [TCMDC-135074] | -21.9 |
| COc1c(I)cc(Cc2cnc(N)nc2N)cc1I [TCMDC-138050] | -8.492 |
| COc1ccc(CNC2CCN(C)CC2)cc1-c1ccc(S(=O)(=O)NCc2cccnc2)s1 [TCMDC-132261] | 20.62 |
| COc1ccccc1CCNc1ncnc2c1[nH]c1ccc(F)cc12 [TCMDC-124556] | 39.14 |
| Cc1nc2nc(N)nc(N)c2c(C)c1Cc1cccc(C(F)(F)F)c1 [TCMDC-137658] | -3.325 |
| Cc1[nH]c(C)c(-c2ccc(Oc3ccc(Cl)c(Cl)c3)cc2)c(=O)c1Cl [TCMDC-137396] | 73.66 |
| COc1ccccc1-n1ccnc1SCC(=O)Nc1cccc(C(F)(F)F)c1 [TCMDC-123546] | 51.1 |
| Cc1sc(CNCCCNc2cc(=O)c3ccccc3[nH]2)c(C(F)(F)F)c1C [TCMDC-140906] | 5.874 |
| COc1ccc(CN2CCC(N3CCc4cc(NC(=O)c5cc(C)on5)ccc43)C2)cc1Cl (stereo not drawn) [TCMDC-135080] | -33.25 |
| CN1CCc2cc(O)c(NS(=O)(=O)c3ccc(-c4ccc(Cl)cc4)cc3)cc2CC1 [TCMDC-141501] | -85.22 |
| Cc1cc(N/N=C/c2cccc([N+](=O)[O-])c2)c2ccccc2n1 [TCMDC-123977] | 89.22 |

| Structure (SMILES) | % Inhibition [%] |
| --- | --- |
| CC1CN(c2nc(NCCc3ccc(O)cc3)nc(NCc3ccccc3-c3ccc(C(F)(F)F)cc3)n2)CC(C)N1 (stereo not shown) [TCMDC-138324] | 26.39 |
| CN1CCN(c2ccnc3ccc(NC(=O)Nc4ccc(Cl)cc4)cc23)CC1 [TCMDC-139322] | 28.3 |
| C[C@H](Cc1ccc(OCCCCCCOc2ccccc2)cc1)NC[C@@H](O)c1cc(Br)no1 [TCMDC-131567] | 65.38 |
| COc1ccc(CNC(=O)c2cnc3c(O)cccc3c2Nc2cccc(NC(=O)c3ccc(F)cc3)c2)cc1.O=C(O)C(F)(F)F [TCMDC-139605] | 78.77 |
| O=C(NCCCCN1CCC(c2ccc3c(c2O)CCCC3)CC1)c1ccc(-c2ccc(Cl)cc2)cc1 [TCMDC-138661] | 61.25 |
| O=C(/C=C/c1ccc(Cl)c(Cl)c1)NCCCCCN1CC[C@H](NC(=O)Nc2ccc(Oc3ccccc3)cc2)C1 [TCMDC-139512] | 98.95 |
| CN(C(=O)/C=C/c1c(Cl)cccc1Cl)C1CCN(CCCCCNC(=O)/C=C/c2ccc(Cl)c(Cl)c2)CC1 [TCMDC-139995] | -22.04 |
| COc1cc(CNCCCNc2nc3ncccc3[nH]2)c2[nH]cc(Br)c2c1 [TCMDC-140259] | -28.64 |
| Cc1ccc(CNC(=O)[C@H](Cc2ccccc2)Nc2cc(C)nc(NCC3CCCCC3)n2)cc1 [TCMDC-134932] | -13.97 |
| CN(c1ccc(NC(=O)Nc2cc(C(C)(C)C)on2)cc1)c1ccnc(NCCN2CCOCC2)n1 [TCMDC-141706] | 2.344 |
| COc1ccc2nccc([C@@H](O)CN3CCC(NC(=O)c4ccc(C5(C(F)(F)F)N=N5)cc4)CC3)c2c1 [TCMDC-141324] | -7.709 |
| COc1ccc(NC(=O)Nc2ccc(C)c(-c3ccc(C(=O)NCCN4CCCC4)cc3)c2)cc1 [TCMDC-134196] | -27.29 |
| Cc1c(Cc2ccc(F)cc2)c(Cl)nc2nc(N)nc(N)c12 [TCMDC-137680] | -6.829 |
| O=C(CCCCCc1ccccc1)NC1CCC(CN2CCC(c3c[nH]c4ccccc34)CC2)CC1 (stereo not drawn) [TCMDC-139952] | 95.36 |
| OCC1CCN(Cc2ccc(-c3cccc(-c4nc5ccc(C(F)(F)F)cc5[nH]4)c3)cc2)CC1 [TCMDC-133130] | -16.83 |
| CN(C)Cc1ccc(-c2cccc(NC(=O)c3ccc(Cl)cc3)c2)cc1 [TCMDC-132632] | 4.982 |
| N#Cc1ccc(N[C@@H](CC2CCCCC2)C(=O)Nc2ccc(-c3ccccc3)cc2)c2ccccc12 [TCMDC-136629] | 57.71 |
| Cc1ccoc1C(=O)Nc1cccc(-c2cccc(-c3nc4ccccc4[nH]3)c2)c1 [TCMDC-136834] | -43.19 |
| Cc1cc(=O)[nH]c(-n2nc(C)cc2NC(=O)C(c2ccccc2)c2ccccc2)n1 [TCMDC-124945] | 2.872 |
| COc1cccc(NC(=O)c2cc(Br)cc(N3CCN(c4ccncc4)CC3)c2)c1 [TCMDC-135146] | 1.077 |
| COC1CCC(C(=O)Nc2ccc(-c3cccc(-c4nc5ccc(C(F)(F)F)cc5[nH]4)c3)cc2)CC1 (stereo not shown) [TCMDC-136858] | -5.175 |
| CC(C)(CNC(=O)C1CCN(CC2CCCCC2)CC1)c1nc(-c2ccc(Cl)c(O)c2)c(-c2ccncc2)[nH]1 [TCMDC-141147] | -93.22 |
